Data from PubChem BioAssay (NCI).
This is part of a sample that, as a whole, favours compounds with a hit. Of some 79,000 tested, about 15% had one in any assay. The source made the active and inactive calls. Rule as the data show it: active = growth inhibition above about 70%; inactive = the rest.

What was measured:
[1] = NCI Yeast Anticancer Drug Screen. Data for the mec2-1 strain (AID 157); settings: S. cerevisiae mec2-1 strain, active compounds read high
Summary of the method: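 Growth inhibition is read against vehicle-treated controls after compound exposure of the mec2-1 yeast strain, which is defective in DNA damage repair or cell cycle control.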

[2] = NCI Yeast Anticancer Drug Screen. Data for the rad14 strain (AID 159);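 also: 0% = growth of vehicle-treated control cultures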; settings: S. cerevisiae rad14 strain growth inhibition, active compounds read high
Summary of the method: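 Screen for anticancer potential: a yeast strain altered in DNA damage repair is grown with compound, and reduced growth is quantified against vehicle controls.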

[3] = NCI Yeast Anticancer Drug Screen. Data for the sgs1 mgt1 strain (AID 161);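 also: 0% = growth of cultures given vehicle only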; settings: S. cerevisiae sgs1 mgt1 strain, active compounds read high
Summary of the method: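 Compounds are added to genetically altered yeast, and growth is compared with cultures given vehicle alone to give percent inhibition.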

[4] = NCI Yeast Anticancer Drug Screen. Data for the CLN2oe strain (AID 163);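 also: 0% = growth of vehicle-only control cultures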; settings: S. cerevisiae CLN2oe strain, active compounds read high
Summary of the method: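 Compound-treated yeast; growth vs vehicle ctrl = % inhibition. Genetically altered strain (cell-cycle control).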

[5] = NCI Yeast Anticancer Drug Screen. Data for the cln2 rad14 strain (AID 165);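 also: 0% = growth equal to vehicle treated cultures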; settings: S. cerevisiae cln2 rad14 strain, active compounds read high
Summary of the method: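 Growth inhibition, relative to vehicle-treated controls, is the read-out. The test organism is a yeast strain with defined genetic alterations, cln2 rad14.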

[6] = NCI Yeast Anticancer Drug Screen. Data for the bub3 strain (AID 167); settings: S. cerevisiae bub3 mutant strain, active compounds read high
Summary of the method: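 Screening used yeast with an engineered genetic alteration affecting cell cycle control. Compound-exposed cultures were compared with vehicle cultures, and reduced growth was taken as inhibition.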

[7] = NCI Yeast Anticancer Drug Screen. Data for the wt2 strain (AID 169);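 also: 0% = growth of vehicle-treated yeast cultures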; settings: S. cerevisiae wt2 strain growth inhibition, active compounds read high
Summary of the method: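 Compound exposure of yeast; growth compared with vehicle controls; inhibition reported.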

[8] = NCI Yeast Anticancer Drug Screen. Data for the mlh1 strain (AID 171);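 also: 0% = growth of vehicle-treated control cultures of the same strain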; settings: S. cerevisiae mlh1 strain growth inhibition, active compounds read high
Summary of the method: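 Compounds are applied to a genetically altered yeast strain, and its growth is compared with that of vehicle-treated cultures to give percent inhibition.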

[9] = NCI Yeast Anticancer Drug Screen. Data for the sgs1 strain (AID 173);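 also: 0% = growth of vehicle-only control cultures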; settings: S. cerevisiae sgs1 mutant, active compounds read high
Summary of the method: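 Compounds applied to genetically altered yeast; growth compared with vehicle-treated cultures to give % inhibition.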

[10] = NCI Yeast Anticancer Drug Screen. Data for the mlh1 rad18 strain (AID 175); settings: S. cerevisiae mlh1 rad18 strain growth inhibition, active compounds read high
Summary of the method: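 Cells of a genetically altered yeast strain, deficient in DNA damage repair, were treated with compound. Their growth was then compared with that of vehicle-treated cultures to give inhibition.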

[11] = NCI Yeast Anticancer Drug Screen. Data for the rad18 strain (AID 177); settings: S. cerevisiae rad18 mutant growth inhibition, active compounds read high
Summary of the method: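 Compounds are applied to a repair-deficient yeast strain, and growth is compared with that of vehicle-treated cultures to give percent inhibition.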

[12] = NCI Yeast Anticancer Drug Screen. Data for the rad52 strain (AID 147);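 also: 0% = growth of vehicle-treated control cultures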; settings: S. cerevisiae rad52 mutant growth inhibition, active compounds read high
Summary of the method: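 DNA repair-defective yeast; compound exposure; growth scored against vehicle controls.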

[13] = NCI Yeast Anticancer Drug Screen. Data for the wt1 strain (AID 149);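 also: 0% = growth of vehicle-treated wt1 cultures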; settings: S. cerevisiae wt1 strain (SPY 50644) growth inhibition, active compounds read high
Summary of the method: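 Using yeast strain wt1, compound-induced growth inhibition was determined against vehicle-treated cultures.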

[14] = NCI Yeast Anticancer Drug Screen. Data for the rad50EPP+ strain (AID 151);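 also: 0% = growth of vehicle-treated control cultures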; settings: S. cerevisiae rad50 mutant strain, active compounds read high
Summary of the method: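 rad50EPP+ yeast treated with test compounds. Readout: growth vs vehicle control.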

[15] = NCI Yeast Anticancer Drug Screen. Data for the mgt1 strain (AID 153); settings: S. cerevisiae mgt1 mutant growth inhibition, active compounds read high
Summary of the method: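 Growth inhibition relative to vehicle controls was scored for the mgt1 yeast strain after compound exposure.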

[16] = NCI Yeast Anticancer Drug Screen. Data for the rad50 strain (AID 155);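 also: 0% = growth of vehicle-only cultures of the same strain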; settings: S. cerevisiae rad50 strain growth inhibition, active compounds read high
Summary of the method: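 Relative growth inhibition (compound vs vehicle) was measured in yeast with a defined repair-gene alteration.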

[17] = at 5.0 µM (retest, dose inferred, filed as 0.5)
[18] = at 50.0 µM (retest, dose inferred, filed as 5.0)

Measured: growth inhibition

C(=Nc1ccc(-c2cc(-c3ccccc3)nc3ccc4ccccc4c23)cc1)c1ccccc1
active: [1]; [18] 72% | [3]; [18] 92% | [5]; [18] 75% | [6]; [18] 89% | [7]; at 100.0 µM 81% | [10]; [18] 85% | [11]; at 100.0 µM 73%
inactive: [1]; [17] 17% | [1]; at 11.0 µM 16% | [1]; at 33.0 µM 14% | [1]; at 50.0 µM 33% | [1]; at 100.0 µM 31% | [2]; at 1.2 µM 24% | [2]; at 3.7 µM 20% | [2]; at 11.0 µM 21% | [2]; at 33.0 µM 38% | [2]; at 100.0 µM 34% | [3]; [17] 11% | [3]; at 50.0 µM 55.2% | [4]; at 1.2 µM 29% | [4]; at 3.7 µM 24% | [4]; at 11.0 µM 34% | [4]; at 33.0 µM 38% | [4]; at 100.0 µM 37% | [5]; [17] 25% | [5]; at 50.0 µM 14.7% | [6]; at 1.2 µM -9% | [6]; at 3.7 µM -13% | [6]; [17] 12% | [6]; at 11.0 µM -5% | [6]; at 33.0 µM 14% | [6]; at 50.0 µM 50.8% | [6]; at 100.0 µM 31% | [7]; at 1.2 µM -22% | [7]; at 3.7 µM -21% | [7]; at 11.0 µM -17% | [7]; at 33.0 µM 62% | [8]; at 1.2 µM 8% | [8]; at 3.7 µM 17% | [8]; at 11.0 µM 9% | [8]; at 33.0 µM -8% | [8]; at 100.0 µM 9% | [9]; at 1.2 µM 28% | [9]; at 3.7 µM 18% | [9]; at 11.0 µM 25% | [9]; at 33.0 µM 36% | [9]; at 100.0 µM 64% | [10]; [17] 20% | [10]; at 50.0 µM 57.6% | [11]; at 1.2 µM 30% | [11]; at 3.7 µM 32% | [11]; at 11.0 µM 44% | [11]; at 33.0 µM 68%

CN(C)c1ccc2c(SCC(=O)OCC(=O)[C@@]3(O)CC[C@H]4[C@@H]5CCC6=CC(=O)C=C[C@]6(C)[C@H]5C(=O)C[C@@]43C)c3ccc(N(C)C)cc3nc2c1
inactive: [12]; at 1.2 µM -7% | [12]; at 3.7 µM -8% | [12]; at 11.0 µM 46% | [13]; at 1.2 µM 16% | [13]; at 3.7 µM -16% | [13]; at 11.0 µM 64% | [14]; at 1.2 µM 1% | [14]; at 3.7 µM 6% | [14]; at 11.0 µM 6% | [14]; at 33.0 µM 63% | [15]; at 1.2 µM -27% | [15]; at 3.7 µM -37% | [15]; at 11.0 µM 69% | [16]; at 1.2 µM -31% | [16]; at 3.7 µM -13% | [16]; [17] 7% | [16]; at 50.0 µM 60.2% | [1]; at 1.2 µM -10% | [1]; at 3.7 µM -5% | [1]; [17] 13% | [1]; at 11.0 µM 55% | [2]; at 1.2 µM -12% | [2]; at 3.7 µM -22% | [2]; at 11.0 µM 66% | [3]; [17] 12% | [4]; at 1.2 µM 9% | [4]; at 3.7 µM 16% | [4]; at 11.0 µM 53% | [5]; [17] 0% | [6]; at 1.2 µM -13% | [6]; at 3.7 µM -4% | [6]; [17] 22% | [6]; at 11.0 µM 55% | [7]; at 1.2 µM -89% | [7]; at 3.7 µM -74% | [7]; at 11.0 µM -15% | [7]; at 33.0 µM 67% | [8]; at 1.2 µM -15% | [8]; at 3.7 µM -30% | [8]; at 11.0 µM 46% | [9]; at 1.2 µM 2% | [9]; at 3.7 µM -18% | [10]; [17] 50% | [11]; at 1.2 µM -9% | [11]; at 3.7 µM 6%
active: [12]; at 33.0 µM 90% | [12]; at 100.0 µM 92% | [13]; at 33.0 µM 91% | [13]; at 100.0 µM 91% | [14]; at 100.0 µM 83% | [15]; at 33.0 µM 89% | [15]; at 100.0 µM 88% | [16]; at 11.0 µM 71% | [16]; at 33.0 µM 90% | [16]; [18] 89% | [16]; at 100.0 µM 89% | [1]; at 33.0 µM 90% | [1]; [18] 86% | [1]; at 50.0 µM 72.9% | [1]; at 100.0 µM 90% | [2]; at 33.0 µM 90% | [2]; at 100.0 µM 88% | [3]; [18] 92% | [3]; at 50.0 µM 78.7% | [4]; at 33.0 µM 89% | [4]; at 100.0 µM 89% | [5]; [18] 78% | [5]; at 50.0 µM 80.7% | [6]; at 33.0 µM 87% | [6]; [18] 95% | [6]; at 50.0 µM 72.3% | [6]; at 100.0 µM 89% | [7]; at 100.0 µM 83% | [8]; at 33.0 µM 86% | [8]; at 100.0 µM 87% | [9]; at 11.0 µM 71% | [9]; at 33.0 µM 91% | [9]; at 100.0 µM 90% | [10]; [18] 86% | [10]; at 50.0 µM 84.5% | [11]; at 11.0 µM 74% | [11]; at 33.0 µM 90% | [11]; at 100.0 µM 87%
